# According to the supplement of paper PMC4894684:
# Where a name gives a salt, the structure may show the parent alone. ± gives the standard deviation of the averaged measurements.
# System: Toxoplasma gondii RH (in HFF)
# Assay: parasite growth relative to the screen mean (all compounds = 100%); higher = less inhibition of parasite growth
# Settings: 5 µM; 72 h; oxygen 21 %
# Procedure, shortened: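 Values give growth relative to the screen mean. The screen mean (all compounds) is set at 100%, and two screens were averaged. Compounds at 5 µM final were placed on confluent human foreskin fibroblasts, which were infected within 2 h with RH β-Gal–GFP Toxoplasma (MOI 1:5) and kept 72 h at 21% O2 before a CPRG β-Gal readout against in-plate standard curves.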
structure (smiles),measurement,value
N[C@H](C(=O)O)c1ccc(C(=O)O)c(O)c1 [(S)-4-Carboxy-3-hydroxyphenylglycine],parasite growth,143 ± 25%
N#C/C(=C\c1ccc(O)c(O)c1)C(=O)OCCc1cccs1,parasite growth,132 ± 15%
O=C(O)c1ccc(C=C2SC(=S)N(c3cccc(C(F)(F)F)c3)C2=O)cc1,parasite growth,109 ± 36%
O=C(c1ccc(Nc2nccc(-c3cc4ccccc4s3)n2)cc1)N1CCC(N2CCCC2)CC1,parasite growth,< 0%
Cc1noc(NS(=O)(=O)c2cccc3c(N(C)C)cccc23)c1C,parasite growth,59.8 ± 11%
COc1cccc(NC(=O)/C=C/c2ccc(Cl)cc2)c1,parasite growth,136.1 ± 0.67%
COc1ccccc1N1CCN(CCCNc2cc(=O)n(C)c(=O)n2C)CC1 [Urapidil hydrochloride],parasite growth,105 ± 3.7%
CC1(COc2ccc(CC3SC(=O)NC3=O)cc2)CCCCC1 (configuration not stated) [Ciglitazone],parasite growth,100 ± 22%
Cc1c[nH]c(=O)n(CCCN2CCN(c3ccccc3OCC(F)(F)F)CC2)c1=O,parasite growth,116 ± 6.9%
Oc1cc2c(c(Cl)c1O)CCNCC2c1ccccc1 (configuration not stated),parasite growth,103 ± 32%
Cc1c(CC(C)(C)C(=O)O)n(Cc2ccc(Cl)cc2)c2ccc(F)cc12,parasite growth,129 ± 22%
Nc1c(S(=O)(=O)O)cc(Nc2cccc3ccccc23)c2c1C(=O)c1ccccc1C2=O,parasite growth,172 ± 11%
O=C(O)c1ccc2cc(-c3ccc(O)c(C45CC6CC(CC(C6)C4)C5)c3)ccc2c1,parasite growth,181 ± 36%
COc1ccccc1N1CCN(CCCCN2C(=O)c3ccccc3C2=O)CC1 [NAN-190 hydrobromide],parasite growth,133 ± 11%
CC[N+](C)(CC)CC(=O)Nc1c(C)cccc1C [N-Methyllidocaine iodide],parasite growth,119 ± 24%
c1cc(CN2CCCCC2)cc(OCCCNc2nc3ccccc3s2)c1 [Zolantidine dimaleate],parasite growth,112 ± 4.6%
O=S1(=O)c2cccc3cccc(c23)N1CCCN1CCN(c2ccc(F)cc2)CC1 [Fananserin],parasite growth,130 ± 14%
CC(Cc1ccccc1)(NC(=O)CN)c1ccccc1 (configuration not stated) [Remacemide hydrochloride],parasite growth,129 ± 5.9%
O=[N+]([O-])c1cccc2c(Br)[nH]nc12 [3-Bromo-7-nitroindazole],parasite growth,123 ± 5.8%
CS(=O)(=O)CCNCc1nc(-c2ccc3ncnc(Nc4ccc(OCc5cccc(F)c5)c(Cl)c4)c3c2)cs1,parasite growth,63.4 ± 19%
Cc1ccc(NC(=O)c2cccc(N(C)C)c2)cc1NC(=O)c1ccc(O)cc1,parasite growth,141 ± 7.3%
COc1ccc2[nH]c([S+]([O-])Cc3ncc(C)c(OC)c3C)nc2c1 (configuration not stated) [Omeprazole],parasite growth,178 ± 7.3%
[O-][S+](c1ccccc1)c1ccc2nnnn2n1 (configuration not stated),parasite growth,111.89 ± 0.016%
COc1ccc(-c2oc3cc(OC)ccc3c2C(=O)c2ccc(C#N)cc2)cc1,parasite growth,81.1 ± 22%
CN1CCN(C2=Cc3ccccc3Oc3ccc(Cl)cc32)CC1,parasite growth,31.7 ± 7.6%
O=C(/C=C/c1ccc(O)c(O)c1)O[C@H](Cc1ccc(O)c(O)c1)C(=O)O [Rosmarinic acid],parasite growth,110 ± 5.5%
O=C(O)C(=O)O.[NH-][C@@H]1CCCC[C@H]1[NH-].[Pt+2] [Oxaliplatin],parasite growth,143 ± 2.5%
CCc1c2c(nc3ccc(O)cc13)-c1cc3c(c(=O)n1C2)COC(=O)[C@]3(O)CC,parasite growth,110.2 ± 0.25%
CN1CCC(=C2c3ccccc3CC(=O)c3sccc32)CC1 [Ketotifen fumarate],parasite growth,54.3 ± 14%
COc1cc2c(Nc3ccc(NC(=O)c4ccccc4)cc3)ncnc2cc1OCCCN1CCOCC1,parasite growth,17.4 ± 8.7%
COc1ccc(CN(CCN(C)C)c2ccccn2)cc1 [Mepyramine maleate],parasite growth,115 ± 5.5%
OC[C@H]1NC[C@@H](O)[C@@H](O)[C@@H]1O [1-Deoxymannojirimycin hydrochloride],parasite growth,141 ± 9.1%
N#CC(=C(/N)Sc1ccccc1N)/C(C#N)=C(/N)Sc1ccccc1N,parasite growth,197 ± 14%
Cc1nnc(-c2ccc3occ(-c4ccc([S+](C)[O-])cc4)c3c2)o1 (configuration not stated),parasite growth,83.7 ± 4.5%
O=C1NC(=O)C(c2ccccc2[N+](=O)[O-])=C1Nc1ccc(O)c(Cl)c1,parasite growth,155 ± 3.7%
Nc1nc(Nc2ccccc2)nc2c1ncn2[C@@H]1O[C@H](CO)[C@@H](O)[C@H]1O,parasite growth,123 ± 7.1%
N[C@H]1CCN(O)C1=O,parasite growth,94.9 ± 34%
COc1ccccc1N1CCN(CCN2C(=O)CC3(CCCC3)CC2=O)CC1 [BMY 7378 dihydrochloride],parasite growth,81.06 ± 0.29%
Cc1noc(NS(=O)(=O)c2ccc(N)cc2)c1C [Sulfisoxazole],parasite growth,108 ± 1.1%
O=C(NCCO[N+](=O)[O-])c1cccnc1 [Nicorandil],parasite growth,109 ± 12%
CC[C@@H]1Cn2c(c3nc(-c4ccccc4)nc-3n(C)c2=O)N1,parasite growth,96.8 ± 13%
Cc1ccc(CC2(O)CCN(CCOc3ccc(O)cc3)CC2)cc1,parasite growth,111 ± 35%
